# Sampled rows, rich in hits. Any-hit rate of the full collection: about 3.2%.
# EphB4 antag – EphB4-ephrin-B2 interaction antagonists, primary screen, biochemical, TNYL-RAW peptide probe, fluorescence polarization. EphB4 LBD / TNYL-RAW-Alexa532 peptide. 0.15% of 97,000 active. inhibition, % at 7 µM;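 active = inhibition above the screen-wide mean inhibition plus 3 SD, cut at about 15% in these data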;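 note: 0% = DMSO wells and 100% = excess unlabeled TNYL-RAW peptide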
# Target sequence (P54760 whole entry, looked up, the tested form may be a part): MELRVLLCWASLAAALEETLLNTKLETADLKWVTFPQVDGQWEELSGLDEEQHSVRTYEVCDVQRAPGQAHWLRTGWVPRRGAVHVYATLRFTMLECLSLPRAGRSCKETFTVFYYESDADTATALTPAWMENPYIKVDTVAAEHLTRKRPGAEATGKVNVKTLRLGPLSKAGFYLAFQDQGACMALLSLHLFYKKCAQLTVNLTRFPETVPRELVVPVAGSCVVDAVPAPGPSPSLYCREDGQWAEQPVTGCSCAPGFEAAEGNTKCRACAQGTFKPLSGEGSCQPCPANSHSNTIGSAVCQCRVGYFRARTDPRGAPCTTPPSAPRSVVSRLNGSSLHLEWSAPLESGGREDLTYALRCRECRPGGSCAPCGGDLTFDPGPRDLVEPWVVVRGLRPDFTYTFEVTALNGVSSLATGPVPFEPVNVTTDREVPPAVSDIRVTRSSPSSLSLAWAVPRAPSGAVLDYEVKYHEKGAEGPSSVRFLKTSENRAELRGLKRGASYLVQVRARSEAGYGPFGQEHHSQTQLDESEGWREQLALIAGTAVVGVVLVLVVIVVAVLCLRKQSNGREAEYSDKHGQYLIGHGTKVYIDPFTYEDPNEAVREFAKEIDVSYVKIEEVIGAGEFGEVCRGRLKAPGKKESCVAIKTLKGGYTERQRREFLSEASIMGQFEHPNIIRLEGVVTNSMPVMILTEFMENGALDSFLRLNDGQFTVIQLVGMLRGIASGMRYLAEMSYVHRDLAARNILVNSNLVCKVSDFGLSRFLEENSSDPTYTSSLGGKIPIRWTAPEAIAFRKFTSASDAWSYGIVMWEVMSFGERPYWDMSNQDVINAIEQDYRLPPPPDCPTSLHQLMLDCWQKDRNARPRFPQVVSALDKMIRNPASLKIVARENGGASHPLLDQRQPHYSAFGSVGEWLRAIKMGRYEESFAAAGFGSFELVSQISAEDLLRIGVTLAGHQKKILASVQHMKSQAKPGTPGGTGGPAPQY
# Candida biofilm – clotrimazole potentiators killing Candida biofilms, primary screen, with clotrimazole, Alamar Blue; C. albicans biofilm + clotrimazole; inhibition, % at 6 µM; 0.14% of 85,000 active;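 active = inhibition above 20%; inactive = inhibition below 20%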;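 note: preformed 24 hr biofilms exposed to compound for 48 hr; 0% = biofilm without compound and 100% = blank killed by clotrimazole plus chlorhexidine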
# ERa SRC1 pot – enhancers of ERα–SRC-1 coactivator binding, primary screen, biochemical, TR-FRET, ERα LBD, low estradiol; TR-FRET ERalpha-LBD/SRC-Cy5 coactivator binding, 2 h; 100 = basal binding, no effect; coactivator binding (% of control), % at 25.6 µM; 1.3% of 86,000 active; AID 639, 2007; in the data active = activity above about 200%;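 note: binding measured in presence of low estradiol as agonist stimulus; 0% = peptide alone without receptor and 100% = receptor with peptide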
# ERa SRC1 inh – ERα–SRC-1 coactivator interaction inhibitors, primary screen, biochemical, TR-FRET, ERα LBD, estradiol-bound; TR-FRET ER-alpha LBD / SRC-1 peptide; AID 629, 2007; inhibition, % at 25.6 µM; Estrogen receptor (Homo sapiens), P03372; 1.7% of 86,000 active; in the data active = inhibition above about 50%;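 note: 0% = receptor plus peptide control and 100% = peptide only without receptor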
# ERb coact inh – inhibitors of ERβ-SRC1 coactivator interaction, primary screen, biochemical, TR-FRET, ERβ LBD, SRC-1 peptide; 1.3% of 86,000 active; TR-FRET ER-beta LBD / SRC1-Cy5 peptide binding; receptor agonist-loaded with 1 µM estradiol; inhibition, % at 25.6 µM; AID 633, 2007; Estrogen receptor beta (Homo sapiens), Q92731;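 active = compounds whose percent inhibition of the receptor-coactivator binding signal exceeds about 50% in the single-dose screen, limit read from the data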;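 note: 0% = receptor plus peptide wells without compound and 100% = peptide-only wells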
# MT1-MMP txn act – MT1-MMP promoter reporter activation – cell-based, luciferase luminescence, primary screen. AID 750, 2007. activation factor at 10 µM. HT1080 MT1-MMP promoter luciferase reporter, overnight; stronger effect = higher value. 0.16% of 86,000 active;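 active = activation factor of at least 2 for MT1-MMP transcription at 10 µM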
# Numbers without * were called inactive; x = no result given; [ ] = another dose, or the depositor's remark.
SMILES,EphB4 antag,Candida biofilm,ERa SRC1 pot,ERa SRC1 inh,ERb coact inh,MT1-MMP txn act
CSc1nc(SCC(=O)NCc2ccco2)c2c3c(sc2n1)CN(C)CC3,-11,8,58,52*[fluorescence artefact?],35,1
O=C(Nc1nnc(CC(=O)N2CCCC2)s1)c1cnccn1,x,3,110,4,-12,1.1
COc1ccc(NC(=O)C2CCN(C(=O)c3cccs3)CC2)cc1,9,2,108,-9,-2,1.1
Cc1ccc(C(=O)Nc2ccc3cn[nH]c3c2)cc1S(=O)(=O)N1CCCCC1,3,7,99,3,-5,2.1*
CC(/C=C/c1ccc2c(c1)OCO2)=N/NC(=O)CNc1ccc(C)cc1,0,x,x,x,x,x
CC(Oc1ccc(F)cc1)C(=O)Nc1ccc2ccccc2c1 (stereo not drawn),5,7,86,0,1,1
CC1CCCCN1S(=O)(=O)c1ccc(S(=O)(=O)NCCc2ccncc2)cc1 (stereo not drawn),1,6,100,-1,4,1.3
CC(=O)Nc1ccc2[nH]c(C)cc(=O)c2c1,-8,0,33,77*,44,x
O=C(c1cc2ccccc2oc1=O)N(Cc1cccs1)Cc1cccs1,0,11,113,-4,-2,1.4
O=C(Nc1nc2c(Cl)cccc2s1)c1ccc(Br)o1,-9,0,535*[fluorescence artefact?],-82,-8,1.2
Cc1ccc(-c2csc(NC(=O)c3ccno3)n2)cc1,-5,4,29,73*,75*,1.1
COC(=O)[C@H]1C[C@@H]1[C@H](NC(=O)c1cc(C)nn1C)c1ccccc1,x,x,x,x,x,1.2
CCOC(=O)c1sc(=NC(=O)c2ccc(OC)c(OC)c2)n(C)c1C,0,-5,429*[fluorescence artefact?],-54,29,1.2
Fc1ccc2nc3[nH]c4ccccc4c3nc2c1,4,2,162,7,14,1.5
COC(=O)c1ccccc1NC(=O)c1noc2c1CCC2,x,7,21,89*[fluorescence artefact?],87*,1.2
Cn1ncc(Cl)c1C(=O)NC(=S)Nc1sc2c(c1C#N)CCCCC2,-2,x,x,x,x,x
CN(CC(=O)NCCc1ccccc1)S(=O)(=O)c1cccc2nsnc12,x,2,x,x,x,1.2
COc1cccc(C2CC(c3ccccc3OC)n3ncnc3N2)c1 (stereo not drawn),-8,9,595*[fluorescence artefact?],-1,-2,1.1
O=c1[nH]c(-c2ccccn2)nc2ccccc12,-2,2,89,3,4,1.3
COc1ccc(Br)cc1C1N2CC3(C)CN1CC(C)(C2)C3=O (stereo not drawn),-4,-1,109,-8,-7,1.1
COc1cc2c3nnc(-c4ccc(F)cc4)c-3cn(Cc3ccc(F)cc3)c2cc1OC,-5,14,481*[fluorescence artefact?],24,32,x
CCOc1[nH]c(/N=C/c2ccco2)c(C#N)c1C#N,-4,7,72,35,60*,1
CN1C(=O)c2c(sc3c2CCCC3)NC1c1ccccc1O (stereo not drawn),x,9,61,19,78*[fluorescence artefact?],1.4
COCCn1c(C)cc(C(=O)COC(=O)c2ccc(N3CCCC3=O)cc2)c1C,3,10,88,0,0,1
CC(/C=C/c1ccc2c(c1)OCO2)=N\NC(=O)c1cccc([N+](=O)[O-])c1,-1,7,58,68*[fluorescence artefact?],17,1
SMILES,EphB4 antag,Candida biofilm,ERa SRC1 pot,ERa SRC1 inh,ERb coact inh,MT1-MMP txn act
c1ccc(-c2nn3c(-c4ccncc4)nnc3s2)nc1,x,11,40,58*[fluorescence artefact?],26,1.1
COc1ccc(N=CC2=C(Nc3ccc(OC)cc3)c3c(C)nn(-c4ccccn4)c3CC2)cc1,25*,1,97,25,28,1.3
Cc1cc(NC(=O)c2cccc(C(=O)Nc3cc(C)on3)n2)no1,13,1,292*,16,11,1
O=c1oc2ccccc2c(Nc2ccc(O)cc2)c1[N+](=O)[O-],1,4,90,9,9,1
CC1CCCC(C)N1C(=O)Nc1cccc(Cl)c1 (stereo not drawn),9,3,84,22,53*,1.1
c1ccc(-c2nnc(-c3ccccn3)nn2)nc1,x,10,95,-14,-19,1.1
N#Cc1c(C(F)(F)F)cc(-c2ccccc2)nc1SCc1nc(N)nc(N2CCOCC2)n1,x,-7,362*[fluorescence artefact?],62*,49,1.2
CCCCOC(=O)Nc1ccc(C(C)C)cc1,5,-1,119,-9,-13,2.2*
O=C(O)c1cc2sccc2s1,2,8,107,1,59*,1.1
Cc1cc(Cl)cc(C)c1OCCCCN1CCOCC1,-2,6,115,67*,1,1.2
CC(NC(=O)C(=O)NN=C1CCCCCCCCCCC1)c1ccccc1 (stereo not drawn),9,x,x,x,x,x
COc1ccc2c(Cl)c(C(=O)NCCCn3ccnc3)sc2c1Cl,-2,4,276*,12,-5,1.1
CCSc1nnc(Cc2cc(=O)[nH]c(=O)[nH]2)n1-c1cc(C)ccc1C,-2,7,131,2,70*,0.9
O=C(Nc1nc(-c2ccncc2)cs1)c1ccc(S(=O)(=O)N2CCOCC2)cc1,1,4,239*,-1,-10,1.2
O=C(c1ccco1)N1CCN(C(=O)c2oc(=O)c3ccccc3c2-c2ccccc2)CC1,4,8,94,-3,-9,1
CCn1nnc(NC(=O)CSc2ccc(Cl)cc2)n1,x,8,29,90*,82*,1
C=C(C)c1cccc(C(C)(C)NC(=O)N2CCN(CC(N)=O)CC2)c1,3,0,90,-15,-22,1.1
Cc1ccc(OCC(=O)Nc2ccc(O)c(C(=O)O)c2)cc1C,2,5,99,21,5,0.8
O=C1N=C(N2CCOCC2)S/C1=C1\C(=O)N(Cc2ccccc2)c2ccc(Br)cc21,x,7,34,93*[fluorescence artefact?],44,1.3
Cc1ccc(SCC(=O)Nc2ccccc2C(=O)O)cc1,1,3,102,-3,-1,1.2

# High-throughput results deposited in PubChem by several laboratories.
